Assay outcomes from PubChem.
In the library only some 21% were active in any assay of this set; here they are far more common.
NS1 inh – qHTS Assay for Inhibitors of Influenza NS1 Protein Function; Potency, µM (titrated, usually from 46.1 µM); 270,000 tested, 0.4% active; calls by dose curve; further: actives are rising curves; nearly all actives have a fitted effect of over 50% in size
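Recovery from NS1-induced slow growth read by OD600 in budding yeast switched to galactose assay medium (pH 6.0, -URA) at 1:100 dilution. Compound 23 nl per well; the matching strain lacking NS1 serves as control.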
Pf growth 48h – Primary qHTS for delayed death inhibitors of the malarial parasite plastid, 48 hour incubation; P. falciparum luciferase growth in erythrocytes, 48 h; Potency, µM (doses to about 28.7 µM), actives largely listed as inhibitors; 310,000 tested, 5.9% active; AID 504832, 2011
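First compound was added to culture medium, then infected red cells at 0.1% parasitemia and 2% hematocrit (final). After incubation at 37 C under 5% CO2, luciferase detection reagent was dispensed and light output recorded.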
Pf growth 96h – Primary qHTS for delayed death inhibitors of the malarial parasite plastid, 96 hour incubation | Potency, µM (series often up to 28.7 µM), usual class: inhibitors | P. falciparum luciferase reporter growth, 96 h | AID 504834, 2011 | 320,000 tested, 6.9% active
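P. falciparum expressing integrated firefly luciferase, in erythrocytes at 2% hematocrit, 0.05% parasitemia, incubated with compounds 96 h at 37 C, 5% CO2. Growth inhibition read as loss of luminescence; two-generation exposure targets delayed-death apicoplast inhibitors.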
CHX counter – Cycloheximide Counterscreen for Small Molecule Inhibitors of Shiga Toxin. cell reporter, cycloheximide protein synthesis inhibition counterscreen. max response, %. 300,000 tested, 12% active; in the data active means max response mostly above about 13%, no sharp cut-off; inactive means mostly below about 14%; further: read at 38.3 µM for the half of the compounds with a filed dose
Shiga toxin inh – A qHTS for Small Molecule Inhibitors of Shiga Toxin; Vero cells, Shiga toxin protein synthesis inhibition reporter; inhibition, % at 38.7 µM; 290,000 tested, 9.2% active; in the data active means inhibition mostly above about 28%, no sharp cut-off; inactive means mostly below about 43%
Each line names hits and unclear results; the compound was inactive in the other large screens. Unless noted, the call rests on the fitted dose curve; in most records, active means well fitted inhibition curve with a large enough effect; inconclusive means small, poorly fitted or top-dose-only effect, or another doubt; inactive means no such curve, though single readings can be large or run the other way.

COc1ccccc1NC(=O)NCCc1ccccc1	Pf growth 48h inconclusive
Cc1cc(C)n(-c2nc(NCCC(C)C)c3c4c(sc3n2)COC(C)(C)C4)n1	Pf growth 96h 3.7µM (no result: Pf growth 48h)
Cc1ccc(-n2nnnc2CN2CCCCC2)cc1	Pf growth 96h 2.1µM
O=C(O)c1ccc(NC(=S)Nc2ccccc2)cc1	CHX counter 16
COc1ccc(-c2csc(NC(=O)C3CC(=O)N(Cc4ccccc4)C3)n2)cc1OC (centres undefined)	Pf growth 48h inconclusive, Pf growth 96h inconclusive
O=C(NCCCn1ccnc1)c1ccc(Cl)s1	none
Cc1cc(C)c(C#N)c(SCC(=O)C2CC2)n1	CHX counter 24.0, Shiga toxin inh 43.2
COc1ccc(-c2nc(-c3ccncc3)no2)c(OC)c1	CHX counter 61, Shiga toxin inh 110
COc1ccc(S(=O)(=O)N2CCC(NC(=O)C(Cc3cccc(OC)c3OC)NC(C)=O)CC2)cc1 (centres undefined)	none
COc1cccc(Oc2ccc(N/C=C/C(=O)C(C)(C)C)cc2)c1	NS1 inh inconclusive, CHX counter 45, Shiga toxin inh 28
COCCn1c(Cc2ccccc2)nnc1SCC(=O)NC(C)C	none
C/C(CC(=O)Nc1cc(C)ccn1)=N\NC(=O)c1ccccc1C	CHX counter 25.9, Shiga toxin inh 51.0
CCOC(=O)N1CCN(S(=O)(=O)c2ccc(C(=O)N(CCCN(C)C)c3nc4ccc(CC)cc4s3)cc2)CC1	Pf growth 48h 6.6µM, Pf growth 96h inconclusive, CHX counter 17
CCOc1cc(NC(=O)c2cnccn2)c(OCC)cc1NC(=O)c1ccc(OC)cc1	Pf growth 48h inconclusive, Pf growth 96h inconclusive
Cn1nc(C(F)(F)F)c(C(=O)Nc2ccc(Cl)cc2)c1Cl	none
CCO[C@@H]1OC(C(=O)N2CCN(Cc3ccc4c(c3)OCO4)CC2)=C[C@H](c2csc3ccccc23)[C@H]1CCCO	Pf growth 48h inconclusive, Pf growth 96h 2.1µM
COc1cc(C)c(NC(=S)Nc2ccc(Cl)c(Cl)c2)cc1OC	Pf growth 48h inconclusive, Pf growth 96h inconclusive
O=C(NCc1ccco1)c1ccc2c(c1)CCO2	Pf growth 48h inconclusive
Cc1ccc2c(CN3CCOCC3)cc(=O)oc2c1	none
COc1c(C(=O)Nc2ccc(Cc3ccncc3)cc2)ccc2ccccc12	Pf growth 48h inconclusive, CHX counter 19.8, Shiga toxin inh 95.9
COCCCNC(=O)Cn1nc(-c2cccc(OC)c2)ccc1=O	Pf growth 96h 10.4µM
COc1ccc(C2Nc3ccccc3C(=O)N2c2ccc(F)cc2)cc1CSc1ccccn1 (centres undefined)	CHX counter 14.9
N#C/C(=C\c1cc([N+](=O)[O-])c(N2CCOCC2)cc1N1CCOCC1)c1nc2ccccc2[nH]1	Pf growth 48h inconclusive, Pf growth 96h 12µM
COc1ccc(S(=O)(=O)N2CCN(C(=O)NCc3ccc(C)cc3)CC2)cc1	Pf growth 48h inconclusive
COc1ccccc1NC(=O)N1CCN(c2ccnc3cc(Cl)ccc23)CC1	Pf growth 48h 2.08µM, Pf growth 96h 2.62µM
COc1cccc(Sc2ccccc2/C=N/NC(N)=O)c1	Pf growth 48h inconclusive, Pf growth 96h inconclusive (no result: NS1 inh)
CC(=O)Nc1cccc(NC(=O)COc2ccc3c(c2)OCO3)c1	CHX counter 27.5, Shiga toxin inh 59.8
C=CCNC(=O)c1cc2c(=O)n3ccccc3nc2s1	CHX counter 34, Shiga toxin inh 72
Nc1nnc(-c2cccc([N+](=O)[O-])c2)s1	Pf growth 96h inconclusive
CC(=O)NC12CC3CC(C1)CC(C(=O)NCC(=O)Nc1c(C)cc(C)cc1C)(C3)C2	none (no result: NS1 inh, CHX counter, Shiga toxin inh)
CC1=CC(C)(C)N(C(=O)c2ccc(F)cc2)c2cc3c(cc21)OCO3	Pf growth 48h 11.7µM
COc1ccc(C(CNC(=O)c2nn(-c3ccccc3)c(=O)c3ccccc23)N2CCOCC2)cc1 (centres undefined)	Pf growth 96h 10µM (no result: NS1 inh, CHX counter, Shiga toxin inh)
COc1ccc(C(c2nnnn2CC2CCCO2)N2CCN(c3ccc(F)cc3)CC2)cc1 (centres undefined)	Pf growth 48h inconclusive, Pf growth 96h 8.3µM
CCc1ccccc1NS(=O)(=O)c1ccc2[nH]cc(C(=O)NCC3CCCO3)c(=O)c2c1 (centres undefined)	none (no result: Pf growth 48h, Pf growth 96h)
